The text below walks through data of PubChem BioAssay.

Values joined by “and” are separate entries in the source; they are usually repeats but may differ in a detail not shown here. Identical values can stand only once. The source holds several records for some structures; these can differ, active in one and inactive in another. Active and inactive are the calls of the source.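 How the source made its calls, unless noted: active means inhibition at or above 50% relative to wild type and mutant plate controls; inactive means inhibition below 50%.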

Assay [1] can be described thus: inhibitors of TNFa-induced NFkB p65 translocation, primary screen, imaging, HUVEC, MLSMR starter and 10KST1 sets (AID 438;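 active means inhibition above 20% together with a positive visual image hit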;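 further: compound added about 3h40 before a 20 min TNFalpha stimulation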;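 on inhibition: signal is the nuclear over cytoplasmic p65 intensity ratio per well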). Particulars: HUVEC TNFa-induced p65 nuclear translocation; cell count: measured here: nuclei count (cytotoxicity indicator), at 2.08 µM; inhibition: at 2 µM, stronger effect = higher value, 0% TNFa-plus-vehicle, 100% no-TNFa wells.
Assay [2] can be described thus: reduction of polyQ htt aggregates in cells – imaging, exon1htt(103Q)mCFP cells, high-content imaging, primary screen (AID 483;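 active means visual image review flags a hit and inhibition of aggregation exceeds 20%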;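 further: compound exposure lasted 3 days before fixation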;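 on nuclei count: percent of the per-plate median nuclei count of sample wells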). Particulars: exon1htt(103Q)mCFP cell line, aggregate imaging, at 2 µM; inhibition of aggregation: stronger effect = higher value; nuclei count: measured here: cell count, toxicity.
Assay [3] in a line: endothelial E-selectin expression blockers – imaging, HUVEC, immunofluorescence, MLSMR starter and 10KST1 sets, primary screen (AID 487;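 active means visually confirmed hit in the image check and inhibition above 20%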;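 on inhibition: signal is fraction of cell area covered by stained E-selectin grains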;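 on nuclei count: 100% = median nuclei count of all wells on the same plate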). The settings on record: HUVEC TNFalpha-induced E-selectin immunofluorescence imaging, at 2 µM; inhibition: stronger effect = higher value; nuclei count: measured here: cell number, toxicity.
A short description of assay [4]: Primary imaging screen for DUSP6 inhibitors that restore phospho-Erk in transfected HeLa cells, chemical complementation (AID 609;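 active means compounds giving at least 50% inhibition in the cell-based MKP-3 phosphatase rescue imaging test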;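 on inhibition: phospho-Erk level distribution per well compared with pooled transfected vehicle control wells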). Particulars: HeLa MKP-3 transfected, phospho-Erk imaging KS statistic, at 10 µM, cells stimulated with TPA for 15 min.
Assay [5] addresses Dual specificity protein phosphatase 6 (Homo sapiens) (UniProt Q16828). Described as above. Particulars: HeLa MKP-3 transfected, phospho-Erk imaging KS statistic; at 10 µM; stronger effect = higher value; cells stimulated with TPA for 15 min.
For assay [6], the target named is Voltage-gated potassium channel subunit beta-2 (Rattus norvegicus) (UniProt P62483). The experiment in a line: inhibitors of rat Kvbeta2 reductase activity – biochemical, NADPH fluorescence, primary screen (AID 622;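 active means fluorescence slope higher than the sample average by over 3 SD, cut at about -0.22 in these data, passing the limit was not always enough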;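 further: slope of raw intensity against log time taken from 70 to 1610 s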). The settings on record: recombinant KvBeta, 4-cyanobenzaldehyde reduction, at 10 µM, stronger effect = higher value.
The target is the same in assay [7]. The experiment in a line: enhancers of rat Kvbeta2 NADPH turnover – biochemical, NADPH fluorescence, primary screen (AID 623;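 active means NADPH fluorescence slope more negative than the mean of all samples by about 3 SD, 99.7% confidence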;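 further: fluorescence intensity change per second fitted from 20 to 320 s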). Particulars: Recombinant KvBeta, NADPH fluorescence decrease slope, 10 min; at 10 µM; stronger effect = lower value.
In assay [8] the target is Alpha-2C adrenergic receptor (Homo sapiens) (UniProt P18825). The assay is described as follows: compounds altering alpha2C-coupled GIRK flux – cell-based, HEK293 alpha2C/GIRK1/2, thallium flux, primary screen (AID 624;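 active means fluorescence slope after compound addition differing from the mean of all screened samples at 99.7% confidence, in either direction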;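 further: slope of fluorescence ratio to pre-addition baseline per second over 15 to 24 s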). Particulars: thallium flux BTC fluorescence, at 10 µM, actives lie on both sides.
Assay [9] is described as follows: inhibitors of larval lipid processing in zebrafish, primary screen, whole organism, PED6 fluorescence, gall bladder and intestine (AID 686;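 active means a full or partial loss of lipid-probe fluorescence in the fish gall bladder, intestine or both, judged by eye; inactive means no fluorescence loss, or compound toxic to the fish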;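 further: larvae 5 to 7 days old with five fish per well; signal comes from phospholipase A2 cleavage of quenched PED6 carried via bile; overnight exposure to compound and PED6 before scoring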). The settings on record: Zebrafish larvae PED6 lipid processing, fluorescence scoring; screened at 20 µM (by protocol).
Assay [10] can be described thus: loss of swimming-algae plug formation – whole organism, Chlamydomonas reinhardtii, WT vs cilia-less mutant, absorbance, 96-well, primary screen (AID 463189).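 Further: 0% = wild type cc124 cells in DMSO and 100% = ciliumless bld1 mutant cells.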 The settings on record: Chlamydomonas reinhardtii gravitaxis, OD600 absorbance, 2 days; at 10 µM; stronger effect = higher value.
Assay [11] can be described thus: blockers of RIG-like receptor reporter activation – cell-based, Sendai virus stimulus, luciferase, 10K MLSCN set, TLR/RLR signaling modifier project, primary screen (AID 602276;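 active means inhibition at or above 50% at 10 µM; inactive means inhibition below 50%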;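 further: firefly luciferase from ISG56 promoter only with Renilla not read in this screen; 0% = Sendai virus plus DMSO and 100% = medium plus DMSO without virus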). The settings on record: HEK293 RL24 IRF3 luciferase reporter, at 10 µM, stronger effect = higher value.
A short description of assay [12]: TLR3 IRF3 reporter activation blockers – cell-based, poly I:C stimulus, luciferase, 10K MLSCN set, primary screen (AID 602277;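 active means inhibition of the reporter signal at or above 50%; inactive means inhibition below 50%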). Particulars: HEK293-TLR3 RL24 IRF3 luciferase reporter, at 10 µM, stronger effect = higher value.
The mark [13] stands for this setting: measured here: cell density z-score.
Setting [14] is: measured here: nuclear c-Myc green intensity z-score.
[15] abbreviates: measured here: nuclear pErk red intensity z-score, stronger effect = higher value.

Dual specificity protein phosphatase 6 (Homo sapiens), sequence (Q16828 whole entry, looked up): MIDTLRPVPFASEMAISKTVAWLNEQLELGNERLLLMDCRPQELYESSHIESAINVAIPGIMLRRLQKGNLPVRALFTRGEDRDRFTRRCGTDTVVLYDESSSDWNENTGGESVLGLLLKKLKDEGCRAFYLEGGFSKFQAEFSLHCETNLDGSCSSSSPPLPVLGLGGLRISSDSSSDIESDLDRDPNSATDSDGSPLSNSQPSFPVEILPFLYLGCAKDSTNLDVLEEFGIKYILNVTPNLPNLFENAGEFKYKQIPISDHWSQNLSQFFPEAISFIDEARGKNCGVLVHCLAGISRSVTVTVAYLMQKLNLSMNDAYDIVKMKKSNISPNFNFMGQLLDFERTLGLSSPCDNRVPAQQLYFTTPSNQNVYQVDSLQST
Voltage-gated potassium channel subunit beta-2 (Rattus norvegicus), sequence (P62483 whole entry, looked up): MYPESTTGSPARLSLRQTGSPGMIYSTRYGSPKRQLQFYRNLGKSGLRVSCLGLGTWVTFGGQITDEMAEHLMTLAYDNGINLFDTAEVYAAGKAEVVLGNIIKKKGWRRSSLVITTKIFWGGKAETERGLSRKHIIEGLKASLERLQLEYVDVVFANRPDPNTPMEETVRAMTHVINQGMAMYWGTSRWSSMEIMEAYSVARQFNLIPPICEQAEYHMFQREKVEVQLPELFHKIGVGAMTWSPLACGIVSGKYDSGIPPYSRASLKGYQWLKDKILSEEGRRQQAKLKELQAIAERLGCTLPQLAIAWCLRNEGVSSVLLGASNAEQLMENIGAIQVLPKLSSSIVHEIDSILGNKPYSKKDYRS
Alpha-2C adrenergic receptor (Homo sapiens), sequence (P18825 whole entry, looked up): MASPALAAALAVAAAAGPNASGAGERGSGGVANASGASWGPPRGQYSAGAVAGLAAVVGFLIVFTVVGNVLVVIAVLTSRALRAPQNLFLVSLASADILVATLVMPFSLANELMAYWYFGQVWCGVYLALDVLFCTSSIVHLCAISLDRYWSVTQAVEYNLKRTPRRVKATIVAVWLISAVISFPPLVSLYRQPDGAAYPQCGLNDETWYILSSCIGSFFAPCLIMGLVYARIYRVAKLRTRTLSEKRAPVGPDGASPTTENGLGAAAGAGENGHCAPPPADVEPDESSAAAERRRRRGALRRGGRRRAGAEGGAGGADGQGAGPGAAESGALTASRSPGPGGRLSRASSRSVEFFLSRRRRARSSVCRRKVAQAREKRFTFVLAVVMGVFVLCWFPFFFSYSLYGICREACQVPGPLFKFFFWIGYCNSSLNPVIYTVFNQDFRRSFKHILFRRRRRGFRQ

As usually defined, the inhibition is the drop in the measured response relative to a control, in per cent. For the compound `NNC(=O)c1ccncc1`, the cell count in [1] turned out to be 640. Moreover, the inhibition in assay [1] was 1.1% (inactive); in [3], -58.5% (inactive); in [5] it was 16.8% (inactive); in [10], 2.05% (inactive); in assay [11] it was 13.6% (inactive); in [12], 39.7% (inactive). In assay [2], the inhibition of aggregation was -3.3% (inactive). Also, the nuclei count turned out to be 113% in [2] and 126% in assay [3]. Further, the values for the z-score in [4] (setting [13]), in [4] (setting [14]) and in assay [4] (setting [15]) were 1.92, 0.875 and -1.14, respectively. For the same compound, in assay [6], the fluorescence slope was -0.467 (inactive). In [7], the NADPH fluorescence slope was -6.4e-05 (inactive). Moreover, in assay [8], the slope was 0.00499 (inactive). Further, the outcome in assay [9] was inactive.
`C[C@]12CC[C@@H]3c4ccc(O)cc4CC[C@H]3[C@@H]1CCC2=O`: the cell count in assay [1] was found to be 576. For the same compound, the inhibition in assay [1] is -0.3% (inactive); in assay [3] it was -80.9% (inactive); in [5] it was 17.3% (inactive); in assay [10], -0.014% (inactive) and 40.8% (inactive); in assay [11], 8.21% (inactive); in assay [12] it was 34.8% (inactive). Moreover, the inhibition of aggregation in assay [2] was 3.1% (inactive). Besides, the nuclei count in assay [2] came out at 98%; in [3], 120%. Further, the z-score in assay [4] (setting [13]) was -8.47; in [4] (setting [14]) it was 2.04; in assay [4] (setting [15]), 2.06. For the same compound, the fluorescence slope in assay [6] was -0.463 (inactive). In addition, the NADPH fluorescence slope in [7] was -3.3e-05 (inactive). For the same compound, the slope in assay [8] was 0.00425 (inactive). Further, the outcome in [9] was inactive.
Regarding `COC(=O)Nc1nc2ccc(Sc3ccccc3)cc2[nH]1`, the cell count in [1] stood at 678. In addition, the inhibition in assay [1] was 4.6% (inactive); in assay [3], -3.1% (inactive); in assay [5] it was -5.24% (inactive); in [10], -5.89% (inactive); in [11], 43% (inactive); in [12], -12.9% (inactive). For the same compound, in [2], the inhibition of aggregation is 9.4% (inactive). Moreover, the values for the nuclei count in assay [2] and in assay [3] were 103% and 76.4%, respectively. In addition, the z-score in assay [4] (setting [13]) is -0.13; in assay [4] (setting [14]), 0.104; in assay [4] (setting [15]), -0.162. For the same compound, the fluorescence slope in [6] is -0.475 (inactive). In assay [7], the NADPH fluorescence slope was -5.5e-05 (inactive). In assay [8], the slope is 0.00514 (inactive). The compound was classed as inactive in assay [9].
Regarding `COCCCC/C(=N\OCCN)c1ccc(C(F)(F)F)cc1`, in [1], the cell count is 514. The inhibition is -7.2% (inactive) in [1]; -121% (inactive) in [3]; 9.37% (inactive) in [5]; -1.98% (inactive) and -5.54% (inactive) in assay [10]; 5.66% (inactive) in assay [11]; 36.1% (inactive) in assay [12]. For the same compound, the inhibition of aggregation in [2] was -27.7% (inactive). The nuclei count in assay [2] was 100%; in [3] it was 121%. The z-score in assay [4] (setting [13]) is 1.11; in [4] (setting [14]) it was -1.18; in assay [4] (setting [15]), 0.0602. Moreover, the fluorescence slope in assay [6] was -0.468 (inactive). For the same compound, the NADPH fluorescence slope in [7] is -6.2e-05 (inactive). For the same compound, the slope in [8] is 0.00513 (inactive). Besides, in assay [9], the compound was called inactive.
As for `Cn1c(=O)c2c(ncn2CCO)n(C)c1=O`, the cell count in assay [1] came to 575. Besides, the inhibition in [1] is 3.2% (inactive); in [3], -46.8% (inactive); in assay [5], 1.38% (inactive); in [10], -9.91% (inactive); in assay [11] it was 14.7% (inactive); in [12], 34.5% (inactive). Further, the inhibition of aggregation in assay [2] is -12.9% (inactive). Further, the results for the nuclei count in assay [2] and in [3] were 102% and 114%, respectively. The z-score in [4] (setting [13]) is -1.46; in assay [4] (setting [14]), -1.4; in assay [4] (setting [15]), -0.23. For the same compound, the fluorescence slope in assay [6] is -0.45 (inactive). The NADPH fluorescence slope in [7] is -4.4e-05 (inactive). For the same compound, the slope in assay [8] is 0.00454 (inactive). The result in assay [9] was inactive.
Turning to `CN1CCN(CCCN2c3ccccc3Sc3ccc(Cl)cc32)CC1`, the cell count in assay [1] amounted to 625. For the same compound, the inhibition in [1] is -0.8% (inactive); in assay [3], -67.5% (inactive); in [5], 30.1% (inactive); in assay [10] it was 96.7% (active) and 24.7% (inactive); in assay [11], 17.3% (inactive); in assay [12] it was 22.7% (inactive). Moreover, in [2], the inhibition of aggregation was 6.1% (inactive). The nuclei count was 98.7% in [2] and 115% in assay [3]. In addition, the z-score amounted to 0.0938 in assay [4] (setting [13]), 1.34 in assay [4] (setting [14]) and 0.8 in assay [4] (setting [15]). Further, the fluorescence slope in [6] is -0.449 (inactive). The NADPH fluorescence slope in [7] is 1.3e-05 (inactive). Moreover, the slope in assay [8] was 0.00441 (inactive). Also, in [9], the compound was classed as inactive.
